Shown are actives, neighbours in structure and some others; about 4.6% of the full set was active somewhere.
TRHR PAM: qHTS for Small Molecule Agonists and Allosteric Enhancers of Human TRH Receptor: Primary Screen for Enhancers; enhancement, % at 2 µM; 360,000 tested, 0.66% active; Thyrotropin-releasing hormone receptor (Homo sapiens), P34981; AID 493056, 2011; TRHR cells, fluo-8 calcium fluorescence, EC20 TRH enhancement; in the data active = enhancement above about 30%; note: 0% is about no effect
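TRHR-expressing cells loaded with fluo-8 calcium dye were read kinetically (ex 480/em 530) during compound addition, then stimulated with an EC20 of TRH (10 nM final). Enhancement of the Gq-mediated intracellular calcium response was scored.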
TRHR ag: qHTS for Small Molecule Agonists and Allosteric Enhancers of Human TRH Receptor: Primary Screen for Agonists; TRHR cells, calcium flux fluo-8, FDSS agonist mode; 360,000 tested, 0.18% active; activation, % at 2 µM; note: 0% is about no effect
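TRHR-expressing cells, plated overnight in medium with 10% serum, were loaded with fluo-8 calcium dye at room temperature. After a 10 s baseline, library compound was pin-added and calcium release was recorded kinetically (ex 480/em 530) as agonist response.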
D1 agonist: Allosteric Agonists of the Human D1 Dopamine Receptor: qHTS; D(1A) dopamine receptor (Homo sapiens), P21728; HEK293 T-REx D1 cells, calcium flux, agonist mode; activation, % at 2 µM; 360,000 tested, 1% active; AID 504660, 2011; note: 0% is about no effect
Target sequence (P21728 whole entry, looked up): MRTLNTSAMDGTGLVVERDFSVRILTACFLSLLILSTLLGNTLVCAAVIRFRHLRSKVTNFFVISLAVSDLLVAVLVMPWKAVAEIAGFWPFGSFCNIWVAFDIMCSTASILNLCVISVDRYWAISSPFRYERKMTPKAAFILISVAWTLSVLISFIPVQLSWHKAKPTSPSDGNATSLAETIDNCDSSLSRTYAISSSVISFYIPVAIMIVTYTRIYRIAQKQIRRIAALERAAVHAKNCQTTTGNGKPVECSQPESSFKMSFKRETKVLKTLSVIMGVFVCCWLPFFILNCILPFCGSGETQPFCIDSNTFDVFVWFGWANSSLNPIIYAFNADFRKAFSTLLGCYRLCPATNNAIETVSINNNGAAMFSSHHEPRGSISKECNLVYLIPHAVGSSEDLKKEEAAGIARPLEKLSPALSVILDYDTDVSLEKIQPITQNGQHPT
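Agonism was scored from calcium flux recorded over 180 s (1 read/s) after pintool compound addition, following a 10-cycle baseline. Cells were inducible force-coupled HEK293 TREx D1, plated overnight at 30 C and loaded with no-wash calcium dye.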
D1 antagonist: Antagonist of Human D 1 Dopamine Receptor: qHTS; HEK293 TREx D1 cells, calcium flux, dopamine EC80; stronger effect = lower value; activity change, negative = inhibition, % at 10 µM; 360,000 tested, 3.2% active; in the data active = activity change below about -30%; note: % is set by controls: 0 for no effect and ±100 for the full control effect
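Using tetracycline-induced force-coupled D1 Hek293 cells and a calcium dye, signals were followed for 180 s after compound, then for 180 s after EC80 dopamine, to detect inhibitors.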
D1 PAM: Potentiators of Human D1 Dopamine Receptor: qHTS. D(1A) dopamine receptor (Homo sapiens), P21728. 360,000 tested, 0.036% active. HEK293 TREx D1 cells, calcium flux, dopamine EC20 potentiation. potentiation, % at 10 µM; in the data active = potentiation above about 30%; note: 0% is about no effect
Active calls of the source: *; . = no result shown; ! = not active in a repeat. Cut-off read from the data, not from the text of the source, unless noted: active = activation above about 30%; inactive = the rest.

SMILES	TRHR PAM	TRHR ag	D1 agonist	D1 antagonist	D1 PAM
O=C(c1ccc2ccccc2c1)C1CCCN(S(=O)(=O)c2cccnc2)C1 (stereo unspecified)	-5.0	-0.9	9.9	-52.9*	-8.1
Nc1c(-c2ccccc2)cc[nH]c1=O	4.4	1.8	6.1	-4.8	-0.2
CCC(=O)N1CCc2cc(Br)cc(S(=O)(=O)NCCc3ccccc3Cl)c21	-1.5	0.0	1.9	-17.2	-0.5
Nc1c(C(=O)Nc2ccc(Cl)c(C(=O)O)c2)sc2nc3c(cc12)CCCC3	-4.1	0.5	13.0	-61.5*	-7.8
CC(C)(C)NC(=O)C(c1c[nH]c2ccccc12)N(C(=O)Cn1nnc(-c2ccc(Cl)cc2)n1)c1ccccc1F (stereo unspecified)	-2.7	0.2	5.4	-6.5	50.4*
CN(C)n1cccc1/C=C(\C#N)S(=O)(=O)c1cccc(Cl)c1	-10.3	-0.1	5.7	-35.2*	-8.5
CCCCOc1ccc(CSc2nc(C)[nH]c2[N+](=O)[O-])cc1[N+](=O)[O-]	1.3	0.1	11.9	-31.0*	-7.1
O=c1nc(/C=C/c2ccc(-c3ccc(F)cc3)o2)cc(C(F)(F)F)[nH]1	14.7	26.2	98.3*	-20.0	0.1
CN(C)c1ccc(CNC(=O)c2cc3cc(S(=O)(=O)N4CCCCC4)ccc3n2C)cc1	0.9	0.0	3.6	-12.5	-0.1
CNS(=O)(=O)c1cccc(C(=O)OCC(=O)c2cc(C)n(-c3ccc4c(c3)OCO4)c2C)c1	-15.9	0.3	2.6	-38.5*	-11.1
c1ccc(CCNCCCOc2cccc3ccccc23)cc1	6.9	2.1	50.3*	15.0	-4.7
CCOc1ccc(NS(=O)(=O)c2ccc3c(c2)N(C(C)=O)CC3)cc1	12.7	0.9	8.3	-32.1*	-4.8
CC(=O)c1ccc(Nc2c3c(nc4ccccc24)CCCC3)cc1	-0.3	-0.4	3.9	-41.6*	-10.8
CCn1nc(C)c2c(-c3ccccc3)cc(=O)n(C(C)C(=O)Nc3cccc(F)c3)c21 (stereo unspecified)	-2.7	0.9	4.8	-17.2	-6.5
CS(=O)(=O)/C(C#N)=C/c1cccn1S(=O)(=O)c1ccccc1	0.4	0.0	2.9	-15.8	-4.5
NC(N)=NCCC[C@H](NC(=O)CNC(=O)c1ccccc1)C(=O)Nc1cc(C(F)(F)F)ccc1Cl	1.4	-1.7	-0.3	-13.4	6.8
COc1ccc(C(CCN2CCN(c3ccccc3)CC2)c2c(O)cc(OC)cc2OC)cc1 (stereo unspecified)	-5.3	0.1	1.4	-84.4*	-9.4
Cc1nn(-c2ccccc2)c(C)c1/C=C/C(=O)OCC(=O)Nc1ccc(C(N)=O)cc1	3.7	0.4	1.4	-16.1	5.0
COc1cc(NC(=O)C2CCN(S(=O)(=O)Cc3ccccc3)CC2)c(OC)cc1Cl	-1.7	-0.5	-2.6	-4.2	-2.1
CCc1ccc(-c2nc(CN3CCC(C(=O)NCc4ccccc4OC)CC3)c(C)o2)cc1	12.2	0.4	40.7*	-16.9	-6.1
COc1ccc(-c2nn(C)c3sc(C(=O)N4CCOCC4)cc23)cc1OC	4.0	-0.3	1.4	-60.3*	-3.2
COc1ccc(NC2=C(C(C)=O)C(c3ccc(OC)c(OC)c3)C(C(C)=O)C(C)(O)C2)cc1 (stereo unspecified)	0.6	-0.2	-0.4	-85.9*	4.5
COc1ccc(-c2nnc(SCC(=O)Nc3cc(F)ccc3C)o2)cc1	13.4	-1.1	12.4	-38.7*	.
COc1cccc(/C=N/Nc2nc(N3CCCC3)nc(N3CCCC3)n2)c1O	-5.2	-0.5	0.8	0.9	1.5
Cc1ccc(-c2c(C(=O)N/N=C/c3cccs3)nnn2-c2nonc2N)cc1	22.7	9.3	75.7*	41.5	19.8
SMILES	TRHR PAM	TRHR ag	D1 agonist	D1 antagonist	D1 PAM
CC(=O)c1c(C)[nH]c(C(=O)NCc2ccco2)c1C	-0.8	-0.2	1.6	-64.5*	-8.3
Cc1ccc2c(=O)cc(C(=O)N(Cc3ccc(C(C)(C)C)cc3)C3CCS(=O)(=O)C3)oc2c1 (stereo unspecified)	-3.2	-0.2	0.2	-74.6*	-3.4
CCc1cc(C(=O)Nc2sc(C)c(CC)c2C#N)no1	10.6	0.4	0.2	1.0	1.1
COc1cc(OC)cc(C(=O)NC(=S)Nc2cccnc2)c1	1.7	-0.9	1.1	-4.5	-5.5
CCOC(=O)C1CSC(CC(=O)Nc2ccc(OC(F)(F)F)cc2)C(=O)N1 (stereo unspecified)	-3.8	0.0	2.3	-32.4*	-4.5
O=C(CCC(=O)Nc1ccccc1Cl)NNC(=S)Nc1ccccc1C(F)(F)F	5.7	0.2	2.4	10.6	5.1
COc1ccccc1NC(=O)Cn1c(=O)n(CCc2ccccc2)c(=O)c2c3c(sc21)CN(C(C)=O)CC3	-4.3	0.8	2.3	-6.0	-3.9
O=C(CSc1ccc(-c2ccccn2)nn1)N1CCCc2ccccc21	-2.3	0.0	2.4	12.1	-0.8
Cc1ccc(-n2ncc3c(NC4CCCCC4)ncnc32)cc1	-0.4	0.8	-3.0	2.7	-2.0
O=C(N/N=C/c1ccc(N2CCOCC2)cc1)c1ccc(O)cc1	6.9	1.3	2.0	-54.6*	-5.2
O=C(NCc1cccnc1)c1cccc2c1C(=O)N(C1CCCCC1)C2	7.3	-0.3	-1.0	-57.8*	-5.7
OCc1cn(-c2ccccc2)nc1-c1ccc(-c2nn(-c3ccccc3)cc2CO)cc1	-3.5	2.4	9.3	3.3	-7.5
CC(C)(C)n1c(O)c2ccc(C(=O)N=NC(=O)c3ccccc3)cc2c1O	1.8	-0.6	9.4	-31.0*	-0.4
COc1cc(/C=C2\SC(=Nc3ccccc3)N(Cc3ccco3)C2=O)ccc1OC(C)C(=O)O (stereo unspecified)	-5.8	0.6	1.7	-12.7	-4.5
CC1CCCN(C(=O)CSCC(=O)Nc2nc(-c3cccs3)cs2)C1 (stereo unspecified)	-4.7	2.5	12.4	-83.5*	.
CN1c2cccc3cccc(c23)N(C)C1c1cccs1	-6.0	-0.5	8.4	-3.9	-2.7
CN1/C(=C\C(=O)c2cccc(S(=O)(=O)N3CCCCC3)c2)C(C)(C)c2ccccc21	30.2*	0.5	1.4	-4.5	-6.6
